The whole screen tested about 16,000 compounds, of which about 5,100 (32%) were called active. Roughly 25% stayed inconclusive and do not appear here. This is one part of the list. Unmarked numbers belong to inactive results. The call rests on the fitted dose curve; in most records, active means well fitted curve in the direction sought with a large enough effect; inconclusive means small, poorly fitted or top-dose-only effect, or effect the other way; inactive means no such curve, though single readings can be large or run the other way.
Molecular target: Cytochrome P450 3A4 (Homo sapiens) (UniProt P08684)
Experiment: Cytochrome panel assay with activity outcomes
Details: recombinant CYP, pro-luciferin dealkylation, luminescence, p450-cyp3a4; series mostly up to 57.1 µM; activity, negative = inhibition: at the top concentration
On the % scale 0 is the no-effect control and ±100 the full control effect.

Cytochrome P450 3A4 (Homo sapiens), sequence (P08684 whole entry, looked up): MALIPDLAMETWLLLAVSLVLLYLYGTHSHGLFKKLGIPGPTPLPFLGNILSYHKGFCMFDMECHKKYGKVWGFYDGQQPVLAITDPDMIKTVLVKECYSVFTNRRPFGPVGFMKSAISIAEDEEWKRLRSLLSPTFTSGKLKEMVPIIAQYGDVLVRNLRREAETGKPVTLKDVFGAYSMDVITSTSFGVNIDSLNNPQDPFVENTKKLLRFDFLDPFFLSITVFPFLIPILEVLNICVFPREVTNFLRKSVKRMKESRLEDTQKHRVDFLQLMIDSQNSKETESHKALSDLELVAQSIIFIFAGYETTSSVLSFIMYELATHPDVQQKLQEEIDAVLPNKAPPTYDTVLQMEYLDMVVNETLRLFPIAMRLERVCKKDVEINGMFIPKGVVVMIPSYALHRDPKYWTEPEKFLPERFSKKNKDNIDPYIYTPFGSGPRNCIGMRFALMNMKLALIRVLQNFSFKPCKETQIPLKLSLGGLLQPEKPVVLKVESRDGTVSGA

Row | SMILES | AC50 | activity, negative = inhibition
1 | CC(C)C(=O)Nc1ccc(NC(=O)c2cccnc2)cn1 | – | -22.6%
2 | CCOc1cc(S(=O)(=O)N(Cc2ccccc2)Cc2ccccc2)c(OCC)cc1-n1cnnn1 | 12.6 µM (active) | –
3 | Cc1ccc(C)c(NC(=O)C2(C)CC3c4ccccc4C2c2ccccc23)c1 (stereo unspecified) | 2.24 µM (active) | –
4 | CN(C)c1ncc2nc(-c3cccs3)c(=O)n(CCc3ccccc3)c2n1 | – | -19%
5 | CN1CCC2(CC1)CCN(S(=O)(=O)c1ccccc1)CC2 | – | -12.4%
6 | COCCNC(=O)C1CC(c2cccc(OC)c2)=NO1 (stereo unspecified) | – | -28.1%
7 | CCCS(=O)(=O)N1CCCC(C(=O)NCC2CCCO2)C1 (stereo unspecified) | – | 1.91%
8 | CC(NC(=O)OCc1ccccc1)C(=O)NCC1CCCO1 (stereo unspecified) | – | -4.26%
9 | Cc1cccc(-n2ncc3c(Nc4c(C)n(C)n(-c5ccccc5)c4=O)ncnc32)c1 | – | -22%
10 | COc1ccc(-c2cn3c(C)c(C(=O)NCCN4CCOCC4)sc3n2)cc1 | 12.6 µM (active) | –
11 | CC1(O)CC(=O)N(c2ccccc2)O1 (stereo unspecified) | – | 1.65% [at 2.29 µM]
12 | CN(C)C(=O)c1ccc(-c2cncnc2NCc2cccnc2)cc1 | 5.01 µM (active) | –
13 | N#Cc1ccc(-c2ccccc2)nc1SCC(=O)c1cccc(Cl)c1 | – | 21.1%
14 | CCCC(=O)Nc1nc(C(=O)OCC)cs1 | – | -13.8%
15 | COC(=O)c1cn(NC(=O)c2ccc(F)cc2)c(=O)c2ccccc12 | – | -2.1% [at 2.29 µM]
16 | Cc1nnsc1SC(C)C(=O)O (stereo unspecified) | – | -7.52%
17 | CN(C)c1ccc(/C=C2/C(=O)Nc3ccccc32)cc1 | 10 µM (active) | –
18 | Clc1cccc(N/N=C/c2ccc(N3CCOCC3)cc2)c1 | – | -10.2% [at 2.29 µM]
19 | Cc1ccccc1-c1cncnc1N(C)Cc1ccco1 | 1.58 µM (active) | –
20 | Cc1ccc2oc(-c3cccc(NC(=S)NC(=O)/C=C/c4ccco4)c3)nc2c1 | 1 µM (active) | –
21 | COc1ccc(C(=O)c2ccccc2)cc1Br | – | -25.9%
22 | CC(/C=N/NC(=O)Cc1cccs1)=C\c1ccco1 | – | 1.99% [at 2.29 µM]
23 | COc1cccc(C=NC=Nc2cccc(OC)c2)c1 | 20 µM (active) | –

Row | SMILES | AC50 | activity, negative = inhibition
24 | O=C(NCC1CCCO1)C1CCC(=O)N1CCc1ccccc1 (stereo unspecified) | – | -13.8%
25 | COC(=O)c1[nH]c2cc(OC)ccc2c1NC(=O)CCN1CCSCC1 | – | 1.53% [at 2.29 µM]
26 | Cc1cccc(-n2cccc2)c1C#N | inactive | –
27 | Cc1cccc(C)c1OC1(c2ccccc2)OC(=O)c2ccccc21 (stereo unspecified) | 8.91 µM (active) | –
28 | Cc1cccc(CCNc2nc3ccccc3n3nnnc23)c1 | – | -16.1%
29 | Cc1cnc(CNc2ncncc2-c2ccc(C(=O)N(C)C)cc2)cn1 | 12.6 µM (active) | –
30 | O=C(NNC(=O)C1CCCCC1)c1cnccn1 | – | -0.435% [at 2.29 µM]
31 | CCCCCc1nc2c(=O)[nH]c3ccccc3c2o1 | – | -8.01%
32 | CS(=O)(=O)N1CCC2(CC1)CN(Cc1cc(C(F)(F)F)cc(C(F)(F)F)c1)C2 | – | -22.2%
33 | CCc1cc(C(c2ccccc2OC)N2CCOCC2)c(NC(=O)c2ccccc2)s1 (stereo unspecified) | 4.47 µM (active) | –
34 | O=S(=O)(c1ccccc1)c1cnc(-c2cccnc2)nc1-c1ccc(Cl)cc1Cl | 2.82 µM (active) | –
35 | Cc1cccn2c(=O)c3cc(C(=O)N4COCC4(C)C)n(C)c3nc12 | – | -25.8%
36 | COc1ccc(Oc2ncc3nc(C)c(=O)n(-c4ccccc4)c3n2)cc1 | 5.01 µM (active) | –
37 | O[C@H](COc1ccccc1)CN1CCCCC1 | – | -3.03% [at 11.4 µM]
38 | Cc1ccc(CCN2CC(C(=O)NCCN3CCOCC3)CC2=O)cc1 (stereo unspecified) | – | -12.6%
39 | COc1ccc(C(=O)N/N=C(\C)Cn2nc([N+](=O)[O-])cc2C)cc1 | – | -3.05% [at 2.29 µM]
40 | Cc1cc(C)n(C(=O)CCCCCCCCC(=O)n2nc(C)cc2C)n1 | 4.47 µM (active) | –
41 | COC(=O)[C@@H]1C[C@H]1[C@@H](NC(C)=O)c1ccccc1 | – | -18.2%
42 | COc1ccc(Nc2ncc3c(n2)CC(c2ccc(C)cc2)CC3=O)cc1 (stereo unspecified) | 8.91 µM (active) | –
43 | N=c1nc(N)nc(N)n1-c1ccc(S(N)(=O)=O)cc1 | – | -8.91% [at 11.4 µM]
44 | Cc1ccccc1Oc1ncnc2sccc12 | – | -7.77%
45 | c1cc(NNc2cccc(-c3nn[nH]n3)c2)cc(-c2nn[nH]n2)c1 | – | -11.1% [at 11.4 µM]
46 | CN(C)c1ncc2nc(-c3ccc(Cl)cc3)c(=O)n(C)c2n1 | – | 5.8%

Reference: PubChem BioAssay AID1851 (National Center for Advancing Translational Sciences (NCATS), 2009)
